The supplement of paper PMC10338343
± gives the standard deviation. In all, about 6,200 sequences were measured (“pre-steady-state target cleavage rate”: median about 0.29, highest 2% from about 2 on). Many of the other results were omitted from the sample, so the highest values are more common in it than they were.

Each sequence was assayed on MIWI (PIWIL1) piRISC loaded with piRNA #1 (30 nt) (assay: pre-steady-state target cleavage rate (min^-1); MIWI and MILI are mouse PIWI proteins and EfPiwi is from a freshwater sponge; tags in brackets are library labels; higher = faster piRNA-guided slicing of the target). Settings: guide: piRNA #1 5'p-UGAGGUAGUAGGUUGUAUAGUAUCCAGAGG; auxiliary factor: 500 nM mouse GTSF1.
Method in brief: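 In Cleave-'n-Seq, a transcribed, DNA-blocked target RNA library (0.1 nM) was combined with 1 nM active affinity-purified piRISC bearing one synthetic guide, with or without 500 nM GTSF1 partner protein. Reactions ran in HEPES–potassium acetate buffer at 33 °C for 0–8 or 0–960 min. Uncleaved targets were sequenced and normalised to depth and to weakly complementary targets, three trials were pooled, and k3 was capped at 0.0001 min^-1. The pre-steady-state cleavage rate was obtained by fitting a burst-and-steady-state model.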

Row | Sequence | pre-steady-state target cleavage rate
1 | GCUUCUGGAUACUAUACAACCUACUACCUCA | 1.94 ± 0.091
2 | GGAGACCUAUGAUAUGUACCUACUAACUCA | < 0.0001
3 | CCUCUGGAUACUAUACAACCUAUUACCUCA | 2.07 ± 0.13
4 | GCUCUGGUUACUAUACAACCUACAACCUCA | 1.33 ± 0.079
5 | GCUCAGGAUACUAAACAACCUACUACCUCA | 1.95 ± 0.12
6 | CCUCUGCAUUCUAUACAACCUACUACCUCA | 2.13 ± 0.13
7 | CCUGUGCAUACUAUACAACCUACUACCUCA | 2.3 ± 0.15
8 | GGAGUGGAUACUAUACAACCUACUAACCUCA | 0.901 ± 0.053
9 | GCUCUGGAUACUAUACAACCUACUACUUCA | 2.26 ± 0.14
10 | GCUCAGGAAACUAUACAACCUACUACCUCA | 1.78 ± 0.1
11 | GCUCUGGAUACUAUCCAACCUACUACCUCA | 2.05 ± 0.14
12 | GGUCUGGAUACUAUGCAACCUACUACCUCA | 1.73 ± 0.12
13 | GGUCUCGAUUCUAUACAACCUACUACCUCA | 1.74 ± 0.1
14 | GGUCUGGAUACUAUUCAACCUACAACCUCA | 0.28 ± 0.033
15 | GGUCUGGAUACUUAUCAACCUACUACCUCA | 0.863 ± 0.11
16 | CCUCUGGAUACUAUACAACCUACAACCUCA | 1.56 ± 0.1
17 | GGAGACCAUACUAUACAACCUACUACUUCA | 2.14 ± 0.14
18 | GGUAUGGAUACUAUACAACCUACUACCUCA | 1.88 ± 0.11
19 | GGAGACCUAUCUAUACAACCUUCUACCACA | 0.136 ± 0.015
20 | GGUCUGGAUACUAUAGAACCUACUACCACA | 0.0228 ± 0.0058
21 | GCUCUGCAUACUAUACAACCUACUACGUCA | 1.24 ± 0.086
22 | GGAGACCUUACAAUACAAGCUACUACCUCA | 0.258 ± 0.035
23 | GCUCAGGAUACUAUACAACCUACUACCACA | 1.75 ± 0.1
24 | GGAGAGGAUACUAUACAACCUACUACCUUA | 1.28 ± 0.066

Row | Sequence | pre-steady-state target cleavage rate
25 | GCUCUGGAUACUAUUCAACCUACUACCACA | 1.9 ± 0.16
26 | GGAGUGGUUACUAUACAACGUACUACCUCA | 0.386 ± 0.027
27 | GCUCUGGCUACUAUACAACCUACUACCUCA | 1.93 ± 0.099
28 | GGUCUGGAUAAUAUACAACCUACUACCUCA | 1.88 ± 0.12
29 | CACUCUGGAUACUAUACAACCUACUACCUCA | 2.09 ± 0.12
30 | GGAGUGGAUACUAUACAACCUACUGACCUCA | 0.489 ± 0.043
31 | GCUCUGGCAUACUAUACAACCUACUACCUCA | 2.17 ± 0.12
32 | CCUCUGGAUACUAUACAAACUACUACCUCA | 1.27 ± 0.047
33 | GCUCUGGAUACUAUAUAACCUACUACCUCA | 1.79 ± 0.1
34 | GGUCUCGAUACUAUACAACCUACUACCACA | 0.758 ± 0.064
35 | GCUCUGCUUACUAUACAACCUACUACCUCA | 1.96 ± 0.12
36 | GGAGACCUAACUAUACAACCUACUACCAGA | 0.385 ± 0.062
37 | CCUCUGGAUACUAAACAACCUACAACCUCA | 1.48 ± 0.12
38 | GCUACUGGAUACUAUACAACCUACUACCUCA | 2.14 ± 0.13
39 | GCUCUGUGAUACUAUACAACCUACUACCUCA | 1.81 ± 0.11
40 | GGAGUGGUUACAAUACAACCUACUACCUCA | 1.2 ± 0.079
41 | CCUCUGGAUACUAUCAACCUACUACCUCA | 1.82 ± 0.12
42 | GCGCUGGAUACUAUACAACCUACUACCUCA | 1.85 ± 0.1
43 | GGAGUGGAUACUAUACAAGCUACUUCCUCA | 0.374 ± 0.031
44 | CCUCUGGAUAGUAUACAACCUACUUCCUCA | 0.21 ± 0.034
45 | GGUUUGGAUACUAUACAACCUACUACCUCA | 1.81 ± 0.084
46 | GGUUGGAUACUAUACAACCUACUACCUCA | 1.78 ± 0.1
47 | GGACAGGAUACUAAACAACCUACUACCUCA | 1.64 ± 0.11
48 | GGAGACCUUACAAUAGAACCUACUACCUCA | 0.167 ± 0.022

Row | Sequence | pre-steady-state target cleavage rate
49 | GGUCUGGCUACUAUACAACCUACUACCUCA | 1.99 ± 0.11
50 | CCUCUGGUUACUAUACAACCUACUACCUCA | 2.29 ± 0.13
51 | GGACUCCAUACUAUACAACCUACUACCUCA | 1.67 ± 0.11
52 | CCUCUGGAUACUAUAGAACCUACUACCUCA | 0.664 ± 0.06
53 | GCUCUGGAAUACUAUACAACCUACUACCUCA | 1.92 ± 0.1
54 | GCUCUGGAUACUAUUCAACCUACAACCUCA | 1.3 ± 0.099
55 | GGAGUAGAUACUAUACAACCUACUACCUCA | 1.55 ± 0.074
56 | GGAGAGGAUACUAUAGAACCUACUUCCUCA | 0.00722 ± 0.0046
57 | GCUCUGGAUACUAUACAACCUACGACCUCA | 1.22 ± 0.083
58 | GGUCUGGAUACUAUACAACCUACUACUCUCA | 1.2 ± 0.1
59 | GCUCUAGAUACUAUACAACCUACUACCUCA | 2.09 ± 0.12
60 | GCUCUGAUACUAUACAACCUACUACCUCA | 1.9 ± 0.12
61 | GGACUGCUUACUAUACAACCUACUACCUCA | 1.54 ± 0.14
62 | CCUCUUGGAUACUAUACAACCUACUACCUCA | 2.3 ± 0.12
63 | GGAGACCUAUGAAUACUAGCUACUACCUCA | < 0.0001
64 | GGACUGGAUACAAUACAAGCUACUACCUCA | 0.683 ± 0.041
65 | CUCUGGAUACUAUACAACCUACUACCUCA | 2.17 ± 0.14
66 | GGUGUGCAUACUAUACAACCUACUACCUCA | 1.73 ± 0.1
67 | GGUCUAGAUACUAUACAACCUACUACCUCA | 1.81 ± 0.11
68 | GCUCUGGAUACCUAUACAACCUACUACCUCA | 1.06 ± 0.08
69 | GGACUGGAUAGUAUACAACCUUCUACCUCA | 0.575 ± 0.045
70 | GGUGACGAUACUAUACAACCUACUACCUCA | 1.82 ± 0.098
71 | GCUCUCGAUACUAUUCAACCUACUACCUCA | 1.86 ± 0.11
72 | GGAGUGGAUACUAUCAACCUACUACCUCA | 1.58 ± 0.11
